This is a sample that favours compounds with a hit; in the whole collection about 1.8% have one here.
LANA-H2B inh: blocks KSHV LANA binding to histone H2A/H2B. inhibition, % (concentration not given with the values). AID 2629. cell-free LANA-H2A/H2B peptide, fluorescence polarization. actives 0.6% (n = 320,000). Q9QR71; in the data active = inhibition mostly above about 10%, no sharp cut-off; inactive = mostly below about 6.7%
PKD1 kinase inh: blocks activity of human protein kinase D1 | Q15139 | PKD1 kinase fluorescence polarization assay | inhibition, % (concentration not given with the values) | actives 0.056% (n = 200,000) | AID 797
GRK2 inh: inhibitors of human GRK2 displacing RNA aptamer | actives 0.59% (n = 330,000) | bead flow cytometry, FAM-aptamer displacement from GRK2 | P25098 | inhibition of aptamer binding, % at 10 µM | AID 488847;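 active = inhibition of aptamer binding above 40%, roughly 3 SD of noise, on plates passing a quality check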;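 note: median bead fluorescence of bound FAM aptamer so fluorescent compounds give negative values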
VLA-4 inh: inhibition in a human VLA-4 binding assay; P13612; VLA-4 expressing cells, ligand binding flow cytometry; inhibition, % (about 7 µM as worked out from the volumes in the protocol); actives 0.2% (n = 330,000); AID 2557
Target sequence (P13612 whole entry, looked up): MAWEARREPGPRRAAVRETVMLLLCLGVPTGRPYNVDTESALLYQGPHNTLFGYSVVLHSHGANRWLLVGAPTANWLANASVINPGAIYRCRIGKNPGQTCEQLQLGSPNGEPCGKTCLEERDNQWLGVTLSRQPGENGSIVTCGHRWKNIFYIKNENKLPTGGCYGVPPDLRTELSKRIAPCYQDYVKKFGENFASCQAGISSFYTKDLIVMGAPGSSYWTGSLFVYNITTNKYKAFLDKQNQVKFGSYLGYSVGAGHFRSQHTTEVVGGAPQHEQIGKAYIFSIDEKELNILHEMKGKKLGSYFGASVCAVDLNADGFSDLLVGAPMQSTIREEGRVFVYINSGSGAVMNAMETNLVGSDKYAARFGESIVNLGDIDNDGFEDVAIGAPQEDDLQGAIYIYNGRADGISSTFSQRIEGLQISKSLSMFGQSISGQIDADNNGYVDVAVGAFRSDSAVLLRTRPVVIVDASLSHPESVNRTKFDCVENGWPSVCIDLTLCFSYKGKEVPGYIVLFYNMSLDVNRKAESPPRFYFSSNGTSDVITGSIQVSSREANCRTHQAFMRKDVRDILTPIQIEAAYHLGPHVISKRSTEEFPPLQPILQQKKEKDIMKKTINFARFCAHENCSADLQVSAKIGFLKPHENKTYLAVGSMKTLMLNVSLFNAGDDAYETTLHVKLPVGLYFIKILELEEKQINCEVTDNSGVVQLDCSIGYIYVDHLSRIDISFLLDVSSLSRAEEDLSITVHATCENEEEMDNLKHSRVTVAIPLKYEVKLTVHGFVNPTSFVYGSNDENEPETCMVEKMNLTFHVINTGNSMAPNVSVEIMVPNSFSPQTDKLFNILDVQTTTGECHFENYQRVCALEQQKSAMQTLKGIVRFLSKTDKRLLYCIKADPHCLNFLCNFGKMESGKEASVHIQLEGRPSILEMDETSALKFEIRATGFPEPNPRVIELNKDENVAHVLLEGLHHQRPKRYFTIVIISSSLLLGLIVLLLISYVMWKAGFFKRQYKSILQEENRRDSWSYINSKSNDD
Pemphigus Ab inh: human desmoglein-3 autoantibody binding inhibition | P32926 | DSG3-coupled beads, scFv-anti-DSG3-GFP binding, flow cytometry; active compounds read low | binding (percent of control), % at 10 µM | actives 0.48% (n = 310,000);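 active = binding more than 3 SD below its plate's average and above zero; inconclusive = below that plate limit but binding exactly zero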;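 note: hits lower antibody fragment binding to DSG3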
HDAC3 inh: human HDAC3 inhibition; actives 0.15% (n = 320,000); recombinant HDAC3, fluorogenic peptide/trypsin coupled, fluorescence; inhibition, % at 8.3 µM; O15379; in the data active = inhibition above about 26%, passing the limit was not always enough; inconclusive = no clear call, values can overlap the other calls
Of the large screens only hits and unclear results are named; the others gave an inactive call; ! = not confirmed by another sample. Cut-off read from the data, not from the text of the source, unless noted: active = inhibition above about 50%; inactive = the rest.

O=C(O)COc1ccccc1/C=N/NC(=O)c1cccc(S(=O)(=O)N2CCOCC2)c1	none (no result: Pemphigus Ab inh)
CC(=O)Nc1ccc2sn(-c3ccccc3)c(=O)c2c1	Pemphigus Ab inh 49 (no result: LANA-H2B inh, PKD1 kinase inh, GRK2 inh, VLA-4 inh, HDAC3 inh)
CCOC(=O)c1ccc(N=c2scc(C)n2CC)cc1	LANA-H2B inh 42.6
C[C@H](NC(=O)c1nc[nH]c1C(=O)N[C@@H](Cc1ccccc1)C(=O)OCc1ccccc1)C(=O)OC(C)(C)C	HDAC3 inh 31 (no result: PKD1 kinase inh)
O=C(NCc1nnc(SCC(=O)N2CCOCC2)o1)c1c(F)cccc1F	HDAC3 inh inconclusive (no result: PKD1 kinase inh, Pemphigus Ab inh)
Cc1csc(NC(=O)C(C)Oc2ccc(Cl)cc2C)n1 (centres undefined)	none (no result: PKD1 kinase inh)
Cc1cccc(NC(=O)c2cc3c(=O)n4ccccc4nc3n(CC(C)C)c2=N)c1	VLA-4 inh 68
Cc1ccc(NC(=O)CN(C)C(=O)Cc2ccc(Cl)c(Cl)c2)cc1	none (no result: PKD1 kinase inh, Pemphigus Ab inh)
Cc1cccc(Nc2ncccc2C(=O)O)c1C	LANA-H2B inh 59!
CC1(C)CC(=O)C(N=Nc2cccc(S(=O)(=O)N3CCOCC3)c2)=C(O)C1	none (no result: PKD1 kinase inh)
CC(C)(C)NC(=O)CC1C[C@H](C(=O)N2CCCCC2)[C@@]2(CCc3ccccc3)c3[nH]c4ccccc4c3CCN2C1=O (some centres undefined)	LANA-H2B inh 32.4 (no result: PKD1 kinase inh)
COCCn1c(=S)[nH]c2cc(C(=O)N3CCN(C4CCCCC4)CC3)ccc2c1=O	none (no result: LANA-H2B inh, PKD1 kinase inh, GRK2 inh, VLA-4 inh, HDAC3 inh)
COCCCn1c(=O)cc(C)[nH]c1=S	LANA-H2B inh 15 (no result: PKD1 kinase inh)
Cc1ccc(-n2c(C)nnc2SCC(=O)NNC(=O)c2ccco2)cc1	none
Cc1ccc(CNc2ccc(S(=O)(=O)N3CCOCC3)cc2[N+](=O)[O-])cc1	none
CNC(=O)COC(=O)c1cc(F)c(F)cc1Cl	LANA-H2B inh 20
CCn1c(CSc2nnc(-c3ccncc3)n2CCOC)nc2cc(C(=O)O)ccc21	none
CCOc1ccc2nc(SCC(=O)N3CCCc4ccccc43)sc2c1	none
COc1cccc(C(=O)/C=C/Nc2ccc(S(=O)(=O)Nc3cc(OC)nc(OC)n3)cc2)c1	none (no result: PKD1 kinase inh, Pemphigus Ab inh)
O=C(O)CC(NC(=O)CCc1ccccc1)c1ccc(Cl)cc1 (centres undefined)	none (no result: PKD1 kinase inh)
NNC(=O)CCc1nc2ccc(O)cc2[nH]1	LANA-H2B inh 13
Cn1c(N/N=C/c2cc3ccccc3nc2Cl)nc2ccccc21	none
CS(=O)(=O)N1CCc2cc(S(=O)(=O)NCCNS(=O)(=O)c3ccc4c(c3)CCN4S(C)(=O)=O)ccc21	Pemphigus Ab inh 77
CC(C)(C)OC(=O)C[C@@H]1C/C=C\C[C@H](CC(=O)N(CCO)Cc2ccccc2)C(=O)N[C@H](Cc2ccccc2)COC1=O	none (no result: PKD1 kinase inh)
COC(=O)CCC(=O)N1CCCC(N2CCN(c3ccc(OC)cc3)CC2)C1 (centres undefined)	none (no result: PKD1 kinase inh)
O=C(/C=C/c1ccc([N+](=O)[O-])cc1)Nc1ncc([N+](=O)[O-])s1	none (no result: LANA-H2B inh, GRK2 inh, VLA-4 inh, Pemphigus Ab inh, HDAC3 inh)
COc1ccc(CC(=O)Nc2ccc(OC)c(NC(=O)c3ccco3)c2)cc1	LANA-H2B inh 31
CN(C)CCOC(c1ccccc1)c1ccccc1 (tested in a mixture with another compound)	LANA-H2B inh 12.6
COc1ccc(C2(c3ccc(OC)cc3)NC(=O)N(CC(=O)NCC(C)c3ccccc3)C2=O)cc1 (centres undefined)	none (no result: PKD1 kinase inh)
CC(C)CCn1c(=O)c2ccccc2n2c(=S)[nH]nc12	none (no result: PKD1 kinase inh)
Cc1cc(C)n2nc(C(=O)N3CCCC(Nc4ccc(C(C)C)cc4)C3)cc2n1 (centres undefined)	none (no result: PKD1 kinase inh)
Cc1[nH]c(=O)c(C#N)c(C)c1[N+](=O)[O-]	LANA-H2B inh 12.7 (no result: PKD1 kinase inh)
CCCNC(=O)NC(=O)CSc1nncs1	none
O=C(Nc1ccccc1C(=O)O)c1cccc(NS(=O)(=O)c2ccc(Br)cc2)c1	none (no result: PKD1 kinase inh)
O=C(CN1CCN(c2cccc(Cl)c2)CC1)NC1CCCc2ccccc21 (centres undefined)	LANA-H2B inh 20 (no result: PKD1 kinase inh)
O=C(CCC(=O)Nc1ccc(Br)cc1)N/N=C/c1ccc(O)cc1	none (no result: PKD1 kinase inh)
COc1cc(-c2cc(-c3ccc(N)cc3)[nH]c(=O)c2C#N)cc(OC)c1OC	none (no result: PKD1 kinase inh)
COc1ccc(C(CNC(=O)c2oc3c(Cl)cccc3c2C)N2CCCC2)cc1 (centres undefined)	LANA-H2B inh 22 (no result: PKD1 kinase inh)
CN(C(=O)c1ccc2c(c1)OCO2)C1(C)CCS(=O)(=O)C1 (centres undefined)	LANA-H2B inh 14 (no result: PKD1 kinase inh)
CCOCCCn1c(=NC(=O)c2cccs2)c(C#N)cc2c(=O)n3ccccc3nc21	LANA-H2B inh 35 (no result: PKD1 kinase inh)
COc1ccc(CNC(=O)c2cc(-c3ccc(OC)c(OC)c3)on2)cc1	none
CCC(NC(=O)C1C2C=CC(C2)C1C(=O)O)c1ccc(C)cc1 (centres undefined)	LANA-H2B inh 104 (no result: PKD1 kinase inh, GRK2 inh)
O=C(CSc1nc(O)cc(=O)n1-c1ccccc1)Nc1ccc2c3c(cccc13)CC2	Pemphigus Ab inh 41
O=C(c1ccc(Cn2c(=S)[nH]c3ccc(Br)cc3c2=O)cc1)N1CCN(C2CCCCC2)CC1	LANA-H2B inh 10
CCOC(=O)C1=C(C)NC(=O)NC1c1ccc(-c2ccc(Cl)cc2)o1 (centres undefined)	HDAC3 inh 50
O=Cc1c(NC2CCCCC2)c2ccccc2[nH]c1=O	Pemphigus Ab inh 74, HDAC3 inh inconclusive (no result: PKD1 kinase inh)
CN(Cc1ncc[nH]1)C(=O)CC1C(=O)NCCN1Cc1c(F)cccc1Cl (centres undefined)	none
Cc1cn(C2OC(COC(=O)c3ccccc3)C(O)C2O)c(=O)[nH]c1=O (centres undefined)	none
O=C(Nc1nnc(C2CC2)s1)c1cncc(Br)c1	none (no result: PKD1 kinase inh)
CCc1cc(CNC(=O)c2ccc(OC3CCN(CCc4ccccc4)CC3)cc2)on1	GRK2 inh 49 (no result: PKD1 kinase inh)
COC(=O)C1=C(C)NC(C)=C(C(=O)OC)C1C1CC=CCC1 (centres undefined)	LANA-H2B inh 8.1 (no result: Pemphigus Ab inh)
CCCCNC(=O)Nc1nc(SCC(=O)OCC)n[nH]1	none
CC(C)C[C@H](NC(=O)c1nc[nH]c1C(=O)NC1CCN(C(=O)OC(C)(C)C)CC1)C(=O)OCc1ccccc1	HDAC3 inh 44
CC(NC(=O)CSc1nc2sc3c(c2c(=O)n1-c1ccccc1)CCCC3)c1ccccc1 (centres undefined)	Pemphigus Ab inh 79.4 (no result: LANA-H2B inh, HDAC3 inh)
CCN(CC(=O)Nc1ccc(NC(C)=O)cc1)C(=O)C1CCCC1	LANA-H2B inh 102.9 (no result: PKD1 kinase inh)
COc1ccc2c(c1)C(=O)Cc1ccccc1O2	LANA-H2B inh 17.4 (no result: PKD1 kinase inh)
NNc1nc2c(-c3ccc(Cl)cc3)nnn2c2ccccc12	Pemphigus Ab inh 68.2
CC1CCCCC1Nc1ncnc2sccc12 (centres undefined)	none (no result: PKD1 kinase inh, Pemphigus Ab inh)
O=Cc1c(NCc2ccc(F)cc2)c2ccccc2[nH]c1=O	none (no result: PKD1 kinase inh)
O=C(Nc1ccccc1C(=O)O)C1=NN=CC1	none (no result: PKD1 kinase inh)
CC(C)c1ccc(NC(=O)NCc2cccnc2)cc1	none (no result: PKD1 kinase inh, Pemphigus Ab inh)
CCN(CC)C(=O)[C@H]1C[C@H](CC(=O)NCc2ccco2)C(=O)N2CCc3c([nH]c4cc(CCC(=O)N(C)C)ccc34)[C@]12C	GRK2 inh 51 (no result: LANA-H2B inh, PKD1 kinase inh, VLA-4 inh, HDAC3 inh)
Cn1nnnc1SCC1=C(C(=O)O)N2C(=O)[C@@H](NC(=O)[C@H](O)c3ccccc3)[C@H]2SC1	GRK2 inh 52.0
Cn1nc(C(=O)Nc2cc(Cl)ccc2N2CCCC2)c2ccccc2c1=O	LANA-H2B inh 48 (no result: PKD1 kinase inh)
O=C(CN1C(=O)NC2(CCCc3ccccc32)C1=O)c1ccc(F)cc1 (centres undefined)	none (no result: PKD1 kinase inh)
C[C@H](NC(=O)c1nc[nH]c1C(=O)NCc1ccc(CNC(=O)OC(C)(C)C)cc1)C(=O)OC(C)(C)C	HDAC3 inh inconclusive
O=C(CSc1ncccn1)Nc1cccc(S(=O)(=O)N2CCOCC2)c1	none (no result: PKD1 kinase inh)

Screens deposited in PubChem BioAssay by several laboratories.
